High-throughput results as filed in PubChem.
Hits are enriched below; roughly 1.1% of the tested compounds scored in any of these assays.
HDAC3 inhib = human HDAC3 inhibition. recombinant HDAC3, fluorogenic peptide/trypsin coupled, fluorescence. inhibition, % at 8.3 µM. 320,000 tested, 0.15% active. AID 2718; in the data active means inhibition above about 26%, passing the limit was not always enough; inconclusive means no clear call, values can overlap the other calls
IDE cell inh = inhibitors of human insulin-degrading enzyme in cells; 320,000 tested, 0.41% active; inhibition, % at 5.59 µM; P14735; HEK cells, FAbetaB cleavage, fluorescence polarization;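 active means percent inhibition above the average of all tested compounds plus 3 SD, set per screening campaign, cut at about 16% in these data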;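 further: IDE supplied by intact live HEK cells; FP after avidin binding of uncleaved biotin substrate so inhibition keeps polarization high; 0% = DMSO wells and 100% = 60 µM reference IDE inhibitor Ii1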
Target sequence (P14735 whole entry, looked up): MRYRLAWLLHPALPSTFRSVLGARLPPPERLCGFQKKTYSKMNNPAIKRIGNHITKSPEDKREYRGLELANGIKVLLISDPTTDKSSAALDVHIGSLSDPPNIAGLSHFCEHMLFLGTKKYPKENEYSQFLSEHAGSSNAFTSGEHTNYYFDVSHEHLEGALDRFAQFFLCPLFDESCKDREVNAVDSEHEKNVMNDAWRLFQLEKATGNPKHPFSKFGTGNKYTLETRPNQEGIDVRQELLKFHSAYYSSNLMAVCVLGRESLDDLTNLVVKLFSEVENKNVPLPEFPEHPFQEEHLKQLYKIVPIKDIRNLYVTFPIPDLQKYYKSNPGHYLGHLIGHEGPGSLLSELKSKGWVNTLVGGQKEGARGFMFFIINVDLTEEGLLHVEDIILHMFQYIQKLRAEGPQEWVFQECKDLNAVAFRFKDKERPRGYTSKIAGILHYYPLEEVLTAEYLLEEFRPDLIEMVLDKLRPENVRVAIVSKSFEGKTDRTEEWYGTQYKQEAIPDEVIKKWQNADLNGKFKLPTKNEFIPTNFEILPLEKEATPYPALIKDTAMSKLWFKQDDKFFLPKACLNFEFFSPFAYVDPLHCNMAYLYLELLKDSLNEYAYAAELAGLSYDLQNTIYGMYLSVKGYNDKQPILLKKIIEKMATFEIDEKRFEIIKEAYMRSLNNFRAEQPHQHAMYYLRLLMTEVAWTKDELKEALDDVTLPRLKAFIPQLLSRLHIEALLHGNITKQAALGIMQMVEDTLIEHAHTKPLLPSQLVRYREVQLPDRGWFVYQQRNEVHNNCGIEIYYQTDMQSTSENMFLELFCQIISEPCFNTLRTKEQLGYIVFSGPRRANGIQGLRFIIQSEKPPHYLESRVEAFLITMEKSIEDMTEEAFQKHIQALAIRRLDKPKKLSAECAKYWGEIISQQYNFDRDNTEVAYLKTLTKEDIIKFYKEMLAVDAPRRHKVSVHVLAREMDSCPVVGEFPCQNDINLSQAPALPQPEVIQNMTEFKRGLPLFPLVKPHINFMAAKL
LANA-H2B inh = blocks KSHV LANA binding to histone H2A/H2B. Q9QR71. 320,000 tested, 0.6% active. cell-free LANA-H2A/H2B peptide, fluorescence polarization. AID 2629. inhibition, % (test concentration not listed); in the data active means inhibition mostly above about 10%, no sharp cut-off; inactive means mostly below about 6.7%
IDE act = IDE (human) activation, cell-based. P14735. HEK cells, FAbeta-B cleavage, fluorescence polarization; 0% vehicle, 100% cell-free pure enzyme wells. activation, % at 5.96 µM. 340,000 tested, 0.073% active;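 active means activation above the mean of all tested compounds plus 3 SD, set per screening campaign, cut at about 17% in these data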
Numbers without * were called inactive; ? = inconclusive; · = not tested or not shown; + = active, no number; ! = not active in a repeat.

SMILES	HDAC3 inhib	IDE cell inh	LANA-H2B inh	IDE act
N#Cc1cnc(NN)nc1	0.3	-0.2	165.3*	-2.5
CC1CCN(C(=O)C2CCC(=O)N(Cc3ccc(Cl)cc3)C2)CC1 (stereo not drawn)	-5.1	4.7	-0.3	5.2
O=C(Nc1ccccc1O)c1ccc(NS(=O)(=O)c2cccc3cccnc23)cc1	102.7*	-2.5	3.0	0.5
COc1ccccc1-c1cc(C(=O)NCc2ccccc2)no1	1.7	-0.9	-1.9	-0.4
CCOc1ccccc1OCCCC(=O)Nc1ccc(Cl)c(S(=O)(=O)N2CCOCC2)c1	0.4	-0.5	29.6*	1.9
O=S(=O)(c1cnc[nH]1)N1CCN(c2ccc(F)cc2)CC1	-1.8	2.5	110.8*	-5.1
COC(=O)CS(=O)(=O)c1nnc([C@H](Cc2ccccc2)NC(=O)OC(C)(C)C)o1	55.4*	-1.3	3.0	-3.3
N#Cc1ccc(N=c2ssnc2Cl)cc1	37.7*	0.7	-5.7	-4.2
COc1ccc(NC(=O)CSc2ncccn2)cc1S(=O)(=O)N1CCCCC1	-4.6	-3.3	0.0	5.1
CN(C)CCCN(C(=O)CCc1ccccc1)c1nc2ccc(F)cc2s1	3.7	0.1	7.7	2.4
Cn1c(N)c(C(=O)COC(=O)/C=C/c2ccc(Cl)cc2)c(=O)n(C)c1=O	10.7	1.0	91.9*	3.9
O=C(Nc1ccc2c(c1)OCCO2)C1CC(c2ccccc2Cl)=NO1 (stereo not drawn)	2.8	8.0	9.2*	0.0
CNC(=S)N(Cc1cccs1)Cc1cc2cc(OC)ccc2[nH]c1=O	-5.9	5.7	4.7	34.0*
C=CC[C@@H](CC(=O)NCCO)C(=O)N[C@H](COC(=O)[C@@H](CC=C)Cc1ccc(F)cc1)Cc1c[nH]c2ccccc12	6.2	4.5	+	3.2
O=C(CSC1=NNC(c2ccccn2)S1)Nc1cccc(Cl)c1 (stereo not drawn)	-3.3	4.3	4.3	·
CC[C@@]1(C(=O)OC)N[C@H](CN(C)C(=O)Nc2ccc(OC)cc2)[C@@H]2C(=O)N(Cc3ccccc3)C(=O)[C@@H]21	0.5	3.8	+	4.8
COC(=O)c1ccccc1NC(=O)NCc1ccncc1	3.3	3.9	34.8*	4.9
CC(O)CNc1nc(N)[nH]c(=O)c1N=Nc1ccccc1 (stereo not drawn)	·	·	·	3.4
Cc1ccc(S(=O)(=O)CCC(=O)OCCOc2cccc(Br)c2)cc1	7.6	0.2	·	0.0
CC(C)CC(=O)Nc1ccnn1C1CCN(C(=O)c2ccc(Cl)cc2F)CC1	-6.9	-4.2	-3.4	2.7
Cc1cc(C)cc(N2CC(C(=O)Nc3cc(C)on3)CC2=O)c1 (stereo not drawn)	4.4	6.5	-8.6	4.4
C=CCn1c(SCCC)nc(O)cc1=O	2.6	8.0	15.6*	5.6
COc1ccc(CNC(=O)CNS(=O)(=O)c2ccc(Cl)cc2)cc1	1.9	-5.8	1.1	7.0
CCOC(=O)C1CCN(C(=O)c2ccc(N3CCOCC3)c([N+](=O)[O-])c2)CC1	4.8	6.6	20.8*	2.6
COC(=O)CCCC1=CC2=C(c3ccccc3)C(=O)C(C)(OC(=O)C3CCCC3)C(=O)C2=CN1C1CC1 (stereo not drawn)	-3.2	-0.2	58.8*	4.0
SMILES	HDAC3 inhib	IDE cell inh	LANA-H2B inh	IDE act
O=c1nccc(SCc2ccc(Cl)cc2Cl)[nH]1	?	1.2	2.2	-3.5
Cc1c(C)n(Cc2ccc(F)cc2)c2ccc(C(=O)N3CCN(c4ccccn4)CC3)cc12	-8.6	7.3	2.8	4.0
CCn1c(O)c(/C=C2\C=Nc3ccccc32)sc1=Nc1ccc(C)cc1	1.9	-1.7	3.4	8.8
O=S(=O)(Nc1cc2nc3ccccc3nc2n1Cc1ccccc1)c1ccc(Cl)cc1	-7.9	9.3	+	-12.7
O=C(NCCCc1ccccc1)c1cccc(NC(=O)C2CCCCC2)c1	·	·	·	0.1
O=C(C1CC(=O)N(c2ccc(Cl)cc2)C1)N1CCOCC1 (stereo not drawn)	0.0	1.5	28.1*	1.9
O=C(c1cc(C2CC2)on1)N1CCCC(N2CCN(c3ccc(F)cc3)CC2)C1 (stereo not drawn)	0.9	-0.4	12.6*	5.6
Cn1c(=O)[nH]c(=O)c2c1nc(Br)n2CCCO	0.0	3.3	4.4*	6.2
COc1ccc(CC(=O)N[C@@H](CCSC)C(=O)N2CCC3(CC2)NCCc2[nH]cnc23)cc1	7.5	2.4	8.6	-0.5
CCN(CCn1cccn1)C(=O)c1cc(COc2cc(C)ccc2C)on1	2.6	·	36.5*	-0.9
O=C(c1cccc2ccccc12)n1nnc2ccccc21	10.7	-1.8	7.9	·
CCC(c1nnnn1C1CCCC1)N1CCC(C(N)=O)CC1 (stereo not drawn)	-0.5	8.3	49.0*	·
CN(C(=O)CS(=O)(=O)c1cn(CC(=O)N2CCOCC2)c2ccccc12)c1ccccc1	-1.9	1.9	33.8*	-5.0
CC1(CCC(=O)N2CCCC(Nc3ccc(F)cc3)C2)CC1 (stereo not drawn)	5.7	-7.2	-1.5	3.1
CC(C)Cn1c(N)c(C(=O)COC(=O)c2cc(S(=O)(=O)N3CCOCC3)ccc2Br)c(=O)n(C)c1=O	33.6*	4.9	4.9	3.3
Cc1ccc(NC(=O)C2CC(=O)n3ncnc3N2)cc1C (stereo not drawn)	-1.2	-1.3	-1.6	4.5
O=C(O)c1ccccc1SCc1csc(-c2ccccc2)n1	3.7	5.3	12.3*	1.4
O=C1c2cccc3cccc(c23)C(=O)N1OS(=O)(=O)c1ccccc1	2.3	-0.6	-0.1	8.0
Cc1ccc(C2CC(c3cccs3)=NN2C(=O)c2ccco2)o1 (stereo not drawn)	3.2	3.5	19.6*	1.5
N=C(N)c1ccc(Cl)cc1	-0.6	-2.3	-1.6	6.1
Oc1ccc(Cl)cc1/C=C/c1ccc2cccc(O)c2n1	·	·	·	-0.6
COc1cc(Cc2cnc(N)nc2N)cc(OC)c1OC	-2.1	3.8	16.3*!	5.7
Cc1cccc(OCCCC(=O)Nc2ccc(Cl)c(S(=O)(=O)N3CCOCC3)c2)c1	3.9	-0.7	1.1	-2.3
Cn1c(CN2CCOCC2)nnc1SCC(=O)Nc1ccc([N+](=O)[O-])cc1O	-4.0	-15.7	1.4	23.7*
Cc1ccc(CNC(=O)C2CCC(=O)N(CCc3ccccc3)C2)s1 (stereo not drawn)	4.3	0.3	17.9*	2.4
SMILES	HDAC3 inhib	IDE cell inh	LANA-H2B inh	IDE act
COc1ccc(C(=O)NC(=S)SCC(=O)O)cc1	1.3	-6.2	-1.2	-4.3
COc1ccc(CCNC(=O)C(=O)NCC2CCCO2)cc1OC (stereo not drawn)	-6.6	6.2	40.6*	-5.2
Cc1ccc(C)c(S(=O)(=O)N2CCN(C(=O)c3sccc3C)CC2)c1	-0.8	-10.4	-2.9	5.3
CC1CCN(C(=O)CCNS(=O)(=O)c2ccc(Br)cc2)CC1	-1.6	7.1	24.4*	-1.3
CCN(CC)c1ccc2cc(-c3nc4ccccc4n3C)c(=O)oc2c1	-21.9	13.6	-3.1	-35.4
COc1ccccc1CCCNC(=O)C1CCC(=O)N(Cc2ccccc2F)C1 (stereo not drawn)	-1.5	4.3	-0.9	5.0
